Compound activity deposited in PubChem by National Center for Advancing Translational Sciences (NCATS).
Sampled rows, rich in hits. Any-hit rate of the full collection: about 18%.
RORgamma inh: qHTS for inhibitors of ROR gamma transcriptional activity; Nuclear receptor ROR-gamma (Mus musculus), P51450; Potency, µM (titrated, usually from 53.6 µM), for inactives: at the highest dose activity change, negative = inhibition, hits mostly inhibitors; AID 2551, 2010; actives 5.4% (n = 310,000); Drosophila S2 Gal4-RORgamma UAS-luciferase reporter, 20 h; note: potency is the fitted concentration of half-maximal effect; nearly all actives have a fitted effect of over 60% in size
Target sequence (P51450 whole entry, looked up, the tested form may be a part): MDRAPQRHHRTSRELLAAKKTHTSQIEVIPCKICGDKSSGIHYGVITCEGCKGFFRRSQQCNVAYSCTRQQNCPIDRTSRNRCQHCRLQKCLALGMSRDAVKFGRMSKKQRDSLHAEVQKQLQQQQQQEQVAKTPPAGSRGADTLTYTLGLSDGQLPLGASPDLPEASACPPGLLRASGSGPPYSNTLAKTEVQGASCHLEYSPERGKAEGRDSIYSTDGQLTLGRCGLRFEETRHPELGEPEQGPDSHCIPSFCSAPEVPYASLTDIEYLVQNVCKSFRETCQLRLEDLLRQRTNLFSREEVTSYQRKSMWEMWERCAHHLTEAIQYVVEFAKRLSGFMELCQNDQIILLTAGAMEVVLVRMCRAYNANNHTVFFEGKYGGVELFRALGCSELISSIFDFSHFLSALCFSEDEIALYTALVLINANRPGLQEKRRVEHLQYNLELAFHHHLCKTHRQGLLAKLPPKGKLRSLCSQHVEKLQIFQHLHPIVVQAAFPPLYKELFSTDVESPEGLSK
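Read-out: Photinus luciferase luminescence; inhibitors lower reporter signal. Insect Schneider cells with Gal4-ROR gamma fusion under metallothionein promoter, UAS reporter; 700 uM final copper sulfate induction, 20 hr, ambient temperature.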
VP16 counter: VP16 counterscreen qHTS for inhibitors of ROR gamma transcriptional activity | Drosophila S2 Gal4-VP16 UAS-luciferase, luminescence, 20 h | Potency, µM (highest dose often 53.6 µM), for the others: top-dose activity, negative = inhibition, usual class: inhibitors | actives 3.5% (n = 310,000);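 note: Gal4-VP16 expression switched on by copper sulfate through the metallothionein promoter; potency is the fitted concentration of half-maximal effect; nearly all actives have a fitted effect of over 50% in size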
TDP1 cell CPT: qHTS for Inhibitors of human tyrosyl-DNA phosphodiesterase 1 (TDP1): qHTS in cells in presence of CPT; chicken DT40 Tdp1-/-;hTDP1 cells + 20 nM CPT, ATP luminescence, 48 h; Potency, µM (highest dose often 46.2 µM), without a hit: at the highest dose activity change, negative = growth inhibition, actives largely listed as inhibitors; actives 12% (n = 420,000); AID 686979, 2013; note: potency is the fitted concentration of half-maximal effect; nearly all actives have a fitted effect of over 55% in size
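Chicken DT40 Tdp1-/- cells complemented with human TDP1, 400 cells/well, exposed to compounds plus 20 nM camptothecin for at least 48 h at 37 C; viability read as ATP content by CellTiter-Glo luminescence.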
IL-1B inflam inh: qHTS for Inhibitors of Inflammasome Signaling: IL-1-beta AlphaLISA Primary Screen | THP-1 LPS/ATP IL-1B secretion, AlphaLISA, 16 h; stronger effect = lower value | activity change, % at 57.5 µM | actives 4.7% (n = 360,000) | AID 743279, 2014; in the data active = activity change below about -50%; inconclusive = mostly about -30% to -49%
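THP-1 cells pretreated 1 hr with compounds (up to 57.5 uM final), then stimulated with LPS (250 ng/mL final) plus ATP (1.25 mM final); secreted IL-1B measured by AlphaLISA after 16 hr, decreased signal indicating inhibition.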
DT40 TDP1 no CPT: qHTS for Inhibitors of human tyrosyl-DNA phosphodiesterase 1 (TDP1): qHTS in cells in absence of CPT; DT40 Tdp1-/- hTDP1 cells, no CPT, ATP luminescence, 48 h; Potency, µM (series often up to 46.2 µM), inactives show at the top dose activity change, negative = growth inhibition, hits mostly inhibitors; actives 15% (n = 420,000); AID 686978, 2013; note: potency is the fitted concentration of half-maximal effect; nearly all actives have a fitted effect of over 55% in size
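Stably hTDP1-transfected Tdp1-null chicken DT40 cells were treated with library compounds minus camptothecin and grown for at least 48 hr at 37 °C, after which cellular ATP was quantified by luminescence.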
LDHA inh: qHTS assay for inhibitors of human lactate dehydrogenase. purified LDHA, NADH/diaphorase-resazurin fluorescence; stronger effect = lower value. L-lactate dehydrogenase A chain (Homo sapiens), P00338. activity change, % (values are at about 110 or 230 µM). actives 0.15% (n = 480,000); in the data active = activity change below about -30%; inconclusive = mostly about -25% to -30%;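 note: plate controls were DMSO wells for no effect and wells without enzyme for full effect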
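Resorufin fluorescence (ex540/em590), read at 0 and 20 min after diaphorase/resazurin addition, reports the NADH left after a 5 min room-temperature reaction of 2 nM human LDH5 with 0.06 mM NADH and 0.2 mM pyruvate.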
Active calls of the source: *; ? = inconclusive; · = not tested or not shown. Unless noted, calls come from the whole dose curve; as a rule, active = well fitted curve in the direction sought with a large enough effect; inconclusive = small, poorly fitted or top-dose-only effect, or another doubt; inactive = no such curve, though single readings can be large; an effect the other way counts as inactive or inconclusive. Unless noted, % is set by controls: 0 for no effect and ±100 for the full control effect.

SMILES	RORgamma inh	VP16 counter	TDP1 cell CPT	IL-1B inflam inh	DT40 TDP1 no CPT	LDHA inh
Cc1cccc(OCCSc2nc(N)cc(N)n2)c1	?	-16.6%	?	-27.2	20.6µM*	-3.5
Nc1cc(Nc2ccc(Br)cc2)nc(N)n1	43.0%	2.1%	-26.5%	-70.8*	?	12.9
COC(=O)[C@]1(C)N[C@H](c2ccc(-c3ccc(Cl)c(Cl)c3)c(OC)c2)[C@@H]2C(=O)N(C)C(=O)[C@@H]21	·	·	9.2µM*	-12.5	7.31µM*	0.8
O=C(c1ccc(Cn2c(=S)[nH]c3ccc(Br)cc3c2=O)cc1)N1CCN(C2CCCCC2)CC1	11.2µM*	?	?	-9.0	?	-2.6
COc1ccc(NS(=O)(=O)c2cc(S(C)(=O)=O)ccc2C)cc1	18.1%	6.7%	-0.4%	-8.7	-19.0%	-2.6
Cc1cc(Cl)ccc1NC(=O)CCNC(=O)CCC(=O)c1cccs1	·	·	·	·	·	-5.3
Cn1nnnc1Sc1ncnc2scc(-c3ccc(F)cc3)c12	10µM*	23.8%	16.4µM*	-67.6*	6.51µM*	-5.7
CC(CNC(=O)C1CCN(Cc2cc3ccccc3n2Cc2ccccc2)CC1)c1ccccc1 (stereo not given)	·	·	23.1µM*	·	16.4µM*	-3.1
CCOC(=O)c1ccc(NC(=O)c2ccccc2)cc1	33.7%	3.5%	-14.2%	?	-14.9%	-0.4
Cc1ccc(S(=O)(=O)c2nnn3c2nc(NCCc2ccccc2)c2sccc23)cc1	·	·	16.4µM*	·	?	5.5
O=C(CCl)N(Cc1cc(=O)[nH]c2ccccc12)c1ccccc1	?	?	4.11µM*	-77.6*	2.31µM*	-5.9
COc1cccc(CNc2nc3cc(-c4cccc(Cl)c4)sc3c(=O)n2C)c1OC	·	·	?	-19.7	?	1.3
COc1ccc(S(=O)(=O)NCC(=O)Nc2ccc(F)cc2)cc1	·	·	-23.1%	6.0	?	-8.5
Cc1c(C(=O)OC/C(O)=C(\C#N)c2nc3ccccc3[nH]2)oc2ccc(Br)cc12	-20.5%	-4.1%	-26.4%	34.0	?	4.4
Cc1ccc(C)c(S(=O)(=O)N2CCN(C(C)C(=O)Nc3ccccc3-c3ccccc3)CC2)c1 (stereo not given)	22.0%	-11.9%	?	0.0	16.4µM*	-9.5
CN(C)c1cc[n+](CC(=O)Nc2ccc([N+](=O)[O-])cc2Cl)cc1	5.6%	-5.6%	?	9.4	?	-1.2
CCCCCNC(=O)c1ccc2c(c1)ncn2-c1ccc(OC)cc1	17.4%	-0.2%	-11.3%	?	?	-2.2
O=C(c1cccs1)N1CCN(c2ccc([N+](=O)[O-])cc2F)CC1	?	18.7%	?	0.0	-20.6%	-0.3
Cc1cccc(-c2c3c(=O)n(C)c(=O)n(C)c3c3nnc4ccccc4n23)c1	·	·	?	11.7	6.51µM*	-2.9
COc1ccc(-c2nc(Cn3c(SCc4ccc(C)cc4)nc4ccncc43)c(C)o2)cc1OC	-35.6%	?	?	-19.4	?	-2.4
CCOC(=O)C=C1CCN(c2ncc(C(F)(F)F)cc2Cl)CC1	-41.8%	0.3%	-21.7%	-7.0	-17.6%	0.6
Cc1ccc(NC(=O)c2nc[nH]c2C(=O)Nc2ccc(C)cc2)cc1	1.41µM*	2.82µM*	10.3µM*	-1.9	7.31µM*	-9.2
CCOc1ccc(NC(=O)CN(C)C(=O)CSCc2cccc(C)c2)cc1OCC	·	·	-22.5%	-0.9	-5.0%	1.3
N#CCc1c(C#N)c(N)nc(NCc2ccccc2)c1C#N	·	·	·	·	·	5.4
CC(=O)NCCn1c(C)cc2ccccc21	-6.1%	2.8%	-23.4%	3.9	?	6.1
SMILES	RORgamma inh	VP16 counter	TDP1 cell CPT	IL-1B inflam inh	DT40 TDP1 no CPT	LDHA inh
Cc1cc(C(=O)NN)c2cc(Br)ccc2n1	1.8%	-10.2%	-4.0%	21.1	1.2%	0.7
COc1ccc(C(=O)N2CCc3cc(OC)c(OC)cc3C2COc2ccc3c(C)cc(=O)oc3c2)c(OC)c1 (stereo not given)	·	·	1.7%	·	-20.6%	-1.1
Cc1oc(-c2ccccc2F)nc1Cn1c(SCc2ccccc2F)nc2ccncc21	·	·	?	·	14.6µM*	-13.0
NC(N)=Nc1nc(-c2ccccc2)c2ccccc2n1	?	?	25.9µM*	·	14.6µM*	10.6
CC1(C)CCCC(C)(C#CCN2CCC(Cc3ccccc3)CC2)O1 (stereo not given)	·	·	·	·	·	11.6
CCC1Sc2ccc(S(=O)(=O)N3CCN(c4ccccc4)CC3)cc2NC1=O (stereo not given)	?	-20.9%	14.6µM*	23.5	?	-3.9
Cc1cc2nc(-c3ccccc3)c(Cc3ccccc3)n2c(C)c1Br	·	·	23.1µM*	-4.0	?	-3.7
Cc1nc2scc(C)n2c(=O)c1S(=O)(=O)Nc1ccc(F)cc1	4.3%	2.7%	-7.3%	-4.6	-18.6%	-2.3
COc1ccccc1N1CCN(C(=O)CSc2nc(-c3ccc(C(C)C)cc3)no2)CC1	·	·	23.1µM*	·	6.51µM*	-8.0
CCn1c(=O)c(=O)n(CC)c2cc(N3CCCCC3)c(NC(=O)c3ccc(OC)c(OC)c3)cc21	·	·	13µM*	·	9.2µM*	13.3
CC1(C)CC(C)(O)N(CCc2ccccc2)C(=S)N1 (stereo not given)	·	·	·	·	·	4.4
Cc1c(C)n(Cc2ccccc2)c2ccc(C(=O)N3CCN(c4ccccc4)CC3)cc12	·	·	?	·	?	-4.7
N#Cc1nc(-c2ccccc2F)oc1NCc1ccc(Cl)cc1	·	·	·	·	·	-2.1
N#CC1(C(=O)Nc2ccc(Br)cc2)CCCC1	·	·	·	·	·	-1.7
Cc1ccc(C(=O)Nc2nc3n(n2)C(c2ccccc2)C=C(c2ccccc2)N3)cc1 (stereo not given)	·	·	?	·	?	-1.7
Cc1ccc2cc(C(=O)NCc3ccco3)[nH]c2c1	·	·	·	·	·	-0.6
N#Cc1ccc(C2=NC(C(F)(F)F)(C(F)(F)F)c3c(n(Cc4ccco4)c(=O)[nH]c3=O)N2)cc1	12.6µM*	?	3.2%	-24.6	4.0%	0.0
